“And” between values parts separate entries of the source, which are not always exact repeats. Identical values can stand only once. Records with an inconclusive call do not appear. Entries that show only a call come without a potency. The source made the active and inactive calls. Unless noted, calls come from the whole dose curve; as a rule, active = well fitted curve in the direction sought with a large enough effect in the repeat runs; inconclusive = weak or mixed curves; inactive = no such curve, though single readings can be large; an effect the other way counts as inactive or inconclusive.
tested on: not listed separately; assay: qHTS assay to identify small molecule that activate the aryl hydrocarbon receptor (AhR) signaling pathway - cell viability counter screen (AID 743086); conditions: HepG2-AhR-luc viability, CellTiter-Fluor, 24 h; series mostly up to 70.3 µM; note: nearly all actives have a fitted effect of over 45% in size
In short: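 HepG2-AhR-luc (HG2L7.5c1) cells, 4000/well, were preincubated 5 h at 37C, exposed to compound in qHTS format for 24 hr at 37C, then given CellTiter-Fluor for 30 min; viability was read as fluorescence in the reporter wells.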
Potency is the fitted concentration of half-maximal effect.

Row | Structure (SMILES) | Potency
1 | O=S1(=O)OC(c2cc(Br)c(O)c(Br)c2)(c2cc(Br)c(O)c(Br)c2)c2ccccc21 | 28.1 µM (active)
2 | C[C@H]1CNCCc2ccc(Cl)cc21 | inactive
3 | CCOC(=O)[C@]1(c2ccccc2)Oc2ccccc2[C@@H]1N | inactive
4 | O=C(O)C(F)(F)C(F)(F)C(F)(F)C(F)(F)C(F)(F)C(F)(F)C(F)(F)C(F)(F)C(F)(F)C(F)(F)F | inactive
5 | Cc1cc(=O)[nH]o1 | inactive
6 | Nc1nc(=S)[nH][nH]1 | inactive
7 | CC(C)=CCOc1c2occc2cc2ccc(=O)oc12 | inactive
8 | COc1cc(Cl)c(OC)cc1Cl | inactive
9 | CC1(C)[C@H](C=C(Cl)Cl)[C@@H]1C(=O)O[C@@H](C#N)c1cccc(Oc2ccccc2)c1 | inactive
10 | COC(=O)C(C)N(C(=O)Cc1ccccc1)c1c(C)cccc1C (stereo unspecified) | inactive
11 | CC[C@H]1C[C@H]2[C@@H]3CCC4=CC(=O)CC[C@@H]4[C@H]3CC[C@]2(C)[C@H]1O | inactive
12 | O=C(O)C1(c2ccc3c(c2)OC[C@H](Cc2ccc(-c4ccccc4)cc2)[C@H]3O)CCCC1 | inactive
13 | COc1nn(C(=O)NS(=O)(=O)c2ccccc2OC(F)(F)F)c(=O)n1C | inactive
14 | c1ccc(CN2CCNCC2)cc1 | inactive
15 | CC(C)N(CCC(C(N)=O)(c1ccccc1)c1ccccn1)C(C)C (stereo unspecified) | inactive
16 | O=C(CBr)OCc1ccccc1 | inactive
17 | CN1C(=O)C(O)N=C(c2ccccc2)c2cc(Cl)ccc21 (stereo unspecified) | inactive
18 | C=CCC1([C@H](C)CCC)C(=O)NC(=O)NC1=O | inactive

Row | Structure (SMILES) | Potency
19 | CCCCC(CC)COP(=O)(Oc1ccccc1)Oc1ccccc1 (stereo unspecified) | inactive
20 | COP(=S)(OC)Oc1cc(Cl)c(I)cc1Cl | inactive
21 | [CH3][Sn]([CH3])([Cl])[Cl] | inactive
22 | C(=NC1CCCCC1)=NC1CCCCC1 | inactive
23 | Clc1cccc2ccccc12 | inactive
24 | CO/C=C(/C(=O)OC)c1ccccc1COc1cccc(C(F)(F)F)n1 | inactive
25 | O=C(CBr)c1ccccc1 | inactive
26 | CC1(C)CCC(Cc2ccc(Cl)cc2)C1(O)Cn1cncn1 (stereo unspecified) | inactive
27 | O=NN1CCCCCC1 | inactive
28 | CCCCN(N=O)C(=N)N[N+](=O)[O-] | inactive
29 | Nc1ccc(N=Nc2ccc(-c3ccc(N=Nc4c(S(=O)(=O)O)cc5cc(S(=O)(=O)O)c(N=Nc6ccccc6)c(O)c5c4N)cc3)cc2)c(N)c1 | 39.4 µM (active)
30 | CC(C)(C)c1cc([N+](=O)[O-])cc([N+](=O)[O-])c1O | 27.2 µM (active)
31 | COCCOCCO | inactive
32 | CCC(COC(=O)c1cc(OC)c(OC)c(OC)c1)(c1ccccc1)N(C)C (stereo unspecified) | inactive
33 | C=CC(=O)OC | inactive
34 | CC(C)(C)C(O)C(Oc1ccc(Cl)cc1)n1cncn1 (stereo unspecified) | inactive
35 | CCCCCCCCCCOC(=O)c1ccccc1C(=O)OCCCCCCCCCC | inactive
36 | C=CCN1CC[C@]23c4c5ccc(O)c4O[C@H]2C(=O)CC[C@@]3(O)[C@H]1C5 | inactive

molecular target: Peroxisome proliferator-activated receptor gamma (Homo sapiens) (UniProt P37231); assay: qHTS assay to identify small molecule antagonists of the peroxisome proliferator-activated receptor gamma (PPARg) signaling pathway (AID 743191; calls by dose curve; note: nearly all actives have a fitted effect of over 30% in size); conditions: HEK293H PPARg-UAS-bla, beta-lactamase ratio, antagonist, 17 h; series mostly up to 62.6 µM
In short: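 GeneBLAzer PPARg UAS-bla HEK293H cells carrying a UAS-driven beta-lactamase reporter were plated at 3000 cells/well, preincubated 5 h at 37C, then given compound for 17 h at 37C; LiveBLAzer B/G FRET substrate was read after 1 h at room temperature.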

Chain of Peroxisome proliferator-activated receptor gamma (Homo sapiens) (P37231 whole entry, looked up): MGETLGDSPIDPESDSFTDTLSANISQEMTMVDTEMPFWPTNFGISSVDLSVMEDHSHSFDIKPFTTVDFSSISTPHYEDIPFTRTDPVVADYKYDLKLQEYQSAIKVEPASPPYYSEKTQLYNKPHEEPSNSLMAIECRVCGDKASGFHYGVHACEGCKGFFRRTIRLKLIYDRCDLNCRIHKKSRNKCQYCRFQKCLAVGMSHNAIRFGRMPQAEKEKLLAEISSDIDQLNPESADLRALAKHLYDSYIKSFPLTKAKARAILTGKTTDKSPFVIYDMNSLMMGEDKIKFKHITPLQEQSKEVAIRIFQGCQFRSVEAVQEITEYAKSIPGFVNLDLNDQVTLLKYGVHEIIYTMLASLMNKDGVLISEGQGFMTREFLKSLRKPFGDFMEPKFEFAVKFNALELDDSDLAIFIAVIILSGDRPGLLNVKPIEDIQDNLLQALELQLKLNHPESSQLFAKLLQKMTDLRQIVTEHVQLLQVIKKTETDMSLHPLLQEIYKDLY

Row | Structure (SMILES) | Potency
37 | O=S1(=O)OC(c2cc(Br)c(O)c(Br)c2)(c2cc(Br)c(O)c(Br)c2)c2ccccc21 | inactive
38 | CCOC(=O)[C@]1(c2ccccc2)Oc2ccccc2[C@@H]1N | inactive
39 | CC(C)=CCOc1c2occc2cc2ccc(=O)oc12 | inactive
40 | COc1cc(Cl)c(OC)cc1Cl | inactive
41 | COC(=O)C(C)N(C(=O)Cc1ccccc1)c1c(C)cccc1C (stereo unspecified) | inactive
42 | COc1nn(C(=O)NS(=O)(=O)c2ccccc2OC(F)(F)F)c(=O)n1C | inactive
43 | C=CCC1([C@H](C)CCC)C(=O)NC(=O)NC1=O | inactive
44 | CCCCC(CC)COP(=O)(Oc1ccccc1)Oc1ccccc1 (stereo unspecified) | inactive
45 | COP(=S)(OC)Oc1cc(Cl)c(I)cc1Cl | 27.5 µM (active)
46 | CO/C=C(/C(=O)OC)c1ccccc1COc1cccc(C(F)(F)F)n1 | 4.36 µM (active)
47 | O=C(CBr)c1ccccc1 | inactive
48 | CC1(C)CCC(Cc2ccc(Cl)cc2)C1(O)Cn1cncn1 (stereo unspecified) | 49 µM (active)

tested on: not listed separately; assay: qHTS assay to identify small molecule antagonists of the peroxisome proliferator-activated receptor gamma (PPARg) signaling pathway - cell viability counter screen (AID 743194); conditions: PPARg-bla HEK293H viability, CellTiter-Glo luminescence, 17 h; Potency: co-treated with 50 nM rosiglitazone; series mostly up to 62.6 µM; note: nearly all actives have a fitted effect of over 55% in size
In short: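 PPARg-UAS-bla HEK293H cells were plated, rested 5 h at 37 C, then treated with compounds plus rosiglitazone (50 nM final) for 17 h at 37 C; viability was then read by CellTiter-Glo luminescence after 30 min at room temperature.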

Row | Structure (SMILES) | Potency
49 | C[C@H]1CNCCc2ccc(Cl)cc21 | inactive
50 | CCOC(=O)[C@]1(c2ccccc2)Oc2ccccc2[C@@H]1N | inactive
51 | O=C(O)C(F)(F)C(F)(F)C(F)(F)C(F)(F)C(F)(F)C(F)(F)C(F)(F)C(F)(F)C(F)(F)C(F)(F)F | inactive
52 | Cc1cc(=O)[nH]o1 | inactive
53 | Nc1nc(=S)[nH][nH]1 | inactive
54 | CC(C)=CCOc1c2occc2cc2ccc(=O)oc12 | inactive
55 | COc1cc(Cl)c(OC)cc1Cl | inactive
56 | CC1(C)[C@H](C=C(Cl)Cl)[C@@H]1C(=O)O[C@@H](C#N)c1cccc(Oc2ccccc2)c1 | inactive
57 | COC(=O)C(C)N(C(=O)Cc1ccccc1)c1c(C)cccc1C (stereo unspecified) | inactive
58 | CC[C@H]1C[C@H]2[C@@H]3CCC4=CC(=O)CC[C@@H]4[C@H]3CC[C@]2(C)[C@H]1O | inactive
59 | O=C(O)C1(c2ccc3c(c2)OC[C@H](Cc2ccc(-c4ccccc4)cc2)[C@H]3O)CCCC1 | 43.6 µM (active)
60 | COc1nn(C(=O)NS(=O)(=O)c2ccccc2OC(F)(F)F)c(=O)n1C | inactive
61 | c1ccc(CN2CCNCC2)cc1 | inactive
62 | CC(C)N(CCC(C(N)=O)(c1ccccc1)c1ccccn1)C(C)C (stereo unspecified) | inactive
63 | O=C(CBr)OCc1ccccc1 | inactive
64 | CN1C(=O)C(O)N=C(c2ccccc2)c2cc(Cl)ccc21 (stereo unspecified) | inactive
65 | C=CCC1([C@H](C)CCC)C(=O)NC(=O)NC1=O | inactive

Row | Structure (SMILES) | Potency
66 | CCCCC(CC)COP(=O)(Oc1ccccc1)Oc1ccccc1 (stereo unspecified) | inactive
67 | COP(=S)(OC)Oc1cc(Cl)c(I)cc1Cl | inactive
68 | [CH3][Sn]([CH3])([Cl])[Cl] | inactive
69 | C(=NC1CCCCC1)=NC1CCCCC1 | 4.93 µM (active) and 3.47 µM (active)
70 | Clc1cccc2ccccc12 | inactive
71 | O=C(CBr)c1ccccc1 | inactive
72 | O=NN1CCCCCC1 | inactive
73 | CCCCN(N=O)C(=N)N[N+](=O)[O-] | inactive
74 | Nc1ccc(N=Nc2ccc(-c3ccc(N=Nc4c(S(=O)(=O)O)cc5cc(S(=O)(=O)O)c(N=Nc6ccccc6)c(O)c5c4N)cc3)cc2)c(N)c1 | inactive
75 | CC(C)(C)c1cc([N+](=O)[O-])cc([N+](=O)[O-])c1O | 0.435 µM (active)
76 | COCCOCCO | inactive
77 | CCC(COC(=O)c1cc(OC)c(OC)c(OC)c1)(c1ccccc1)N(C)C (stereo unspecified) | inactive
78 | C=CC(=O)OC | inactive
79 | CC(C)(C)C(O)C(Oc1ccc(Cl)cc1)n1cncn1 (stereo unspecified) | inactive
80 | CCCCCCCCCCOC(=O)c1ccccc1C(=O)OCCCCCCCCCC | inactive
81 | C=CCN1CC[C@]23c4c5ccc(O)c4O[C@H]2C(=O)CC[C@@]3(O)[C@H]1C5 | inactive
